# From PubChem BioAssay
# A number with no mark means an inactive call. For some assays here: Results with a measured potency or affinity are listed apart. The source made the active and inactive calls. Unless noted, how the calls were made is not given here.
# Key:
# [1] = antimalarial activity against Dd2 strain (AID 2302;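 active means growth inhibition above 50% at the single 2 µM test dose, taken to imply half-maximal potency below 2 µM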;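 further: 0% = DMSO untreated growth and 100% = chloroquine plus artemisinin killed control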); conditions: P. falciparum Dd2 in RBCs, LDH growth readout, 72 h; at 2 µM; hits give high values
# [2] = human hepatoma cell viability loss – ATP luminescence, cytotoxicity control for P. falciparum antimalarial project, primary screen (AID 2303;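 active means inhibition above 50%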;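 further: 0% = DMSO wells and 100% = digitonin-killed cells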); conditions: HepG2 viability, 24-48 h, at 10 µM, hits give high values
# [3] = target: L-lactate dehydrogenase (Plasmodium falciparum (isolate CDC / Honduras)) (UniProt Q27743); experiment: PfLDH activity inhibition – cell lysate, 3D7 strain, counter-screen for P. falciparum growth inhibition project (AID 2304);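 further: 0% = vehicle and 100% = reference inhibitor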; conditions: P. falciparum 3D7 crude extract, LDH APAD/NBT absorbance; at 2 µM; hits give high values
# [4] = inhibition of 3D7 malaria parasite growth – strain 3D7 (AID 2306);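 further: 0% = DMSO wells and 100% = chloroquine plus artemisinin control wells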; conditions: P. falciparum 3D7 erythrocytic growth, LDH absorbance, 72 h; at 2 µM; hits give high values
# [5] = target: Calcium-dependent protein kinase 1 (Plasmodium falciparum (isolate 3D7)) (UniProt P62344); experiment: PfCDPK1 kinase inhibitors, biochemical, TCAMS library (AID 1159585; cut-off not given, nearly all actives have IC50 up to about 0.98 µM;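 further: inhibitors leave more ATP so luminescence rises with inhibition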); conditions: recombinant PfCDPK1, Kinase-Glo ATP depletion luminescence
# [6] = target: Plasmodium falciparum protein kinase 6 (PK6, PF3D7_1337100) (UniProt Q8IDW1); experiment: PfPK6 kinase inhibitors, biochemical, TCAMS library (AID 1159586); conditions: recombinant PfPK6, Kinase-Glo ATP depletion luminescence
# [7] = target: Protein kinase 7 (PK7), Plasmodium falciparum 3D7 (PF3D7_0213400) (UniProt Q7YTF7); experiment: inhibition of Plasmodium PK7 catalytic activity – biochemical, TCAMS antimalarial set, Kinase-Glo luminescence (AID 1159587); conditions: recombinant PfPK7, Kinase-Glo ATP depletion luminescence
# [8] = target: Calcium-dependent protein kinase 4 (Plasmodium falciparum (isolate 3D7)) (UniProt Q8IBS5); experiment: PfCDPK4 kinase inhibitors, biochemical, TCAMS library (AID 1159588; cut-off not given, nearly all actives have IC50 up to about 0.91 µM); conditions: recombinant PfCDPK4, Kinase-Glo ATP depletion luminescence
# Chain of Calcium-dependent protein kinase 4 (Plasmodium falciparum (isolate 3D7)) (Q8IBS5 whole entry, looked up): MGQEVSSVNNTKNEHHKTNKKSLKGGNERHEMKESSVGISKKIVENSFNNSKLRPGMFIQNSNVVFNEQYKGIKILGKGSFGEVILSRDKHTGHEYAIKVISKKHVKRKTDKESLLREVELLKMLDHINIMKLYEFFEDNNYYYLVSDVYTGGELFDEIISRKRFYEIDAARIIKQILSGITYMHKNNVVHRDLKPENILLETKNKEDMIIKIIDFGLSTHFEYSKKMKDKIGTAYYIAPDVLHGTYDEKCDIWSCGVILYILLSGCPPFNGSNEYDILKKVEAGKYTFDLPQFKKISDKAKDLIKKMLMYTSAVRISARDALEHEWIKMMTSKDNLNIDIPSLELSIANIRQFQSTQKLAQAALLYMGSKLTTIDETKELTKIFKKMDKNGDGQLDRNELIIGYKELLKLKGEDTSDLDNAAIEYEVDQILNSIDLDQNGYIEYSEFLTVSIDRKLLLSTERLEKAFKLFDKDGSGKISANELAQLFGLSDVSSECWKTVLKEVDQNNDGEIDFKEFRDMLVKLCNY
# Chain of Calcium-dependent protein kinase 1 (Plasmodium falciparum (isolate 3D7)) (P62344 whole entry, looked up): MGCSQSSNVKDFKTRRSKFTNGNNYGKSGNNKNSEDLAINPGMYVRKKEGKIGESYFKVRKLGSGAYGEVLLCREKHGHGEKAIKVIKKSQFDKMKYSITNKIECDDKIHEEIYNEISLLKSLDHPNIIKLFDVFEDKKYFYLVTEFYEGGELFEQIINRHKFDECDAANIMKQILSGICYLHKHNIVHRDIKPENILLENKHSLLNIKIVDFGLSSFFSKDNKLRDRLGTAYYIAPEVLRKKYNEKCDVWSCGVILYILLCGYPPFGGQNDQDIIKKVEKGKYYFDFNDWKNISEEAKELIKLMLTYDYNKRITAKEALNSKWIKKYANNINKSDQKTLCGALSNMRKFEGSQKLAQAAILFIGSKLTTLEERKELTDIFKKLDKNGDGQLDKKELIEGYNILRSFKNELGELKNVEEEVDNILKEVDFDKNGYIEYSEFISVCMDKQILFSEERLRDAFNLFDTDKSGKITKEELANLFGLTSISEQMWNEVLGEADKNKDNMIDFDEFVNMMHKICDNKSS
# Chain of Plasmodium falciparum protein kinase 6 (PK6, PF3D7_1337100) (Q8IDW1 1-305): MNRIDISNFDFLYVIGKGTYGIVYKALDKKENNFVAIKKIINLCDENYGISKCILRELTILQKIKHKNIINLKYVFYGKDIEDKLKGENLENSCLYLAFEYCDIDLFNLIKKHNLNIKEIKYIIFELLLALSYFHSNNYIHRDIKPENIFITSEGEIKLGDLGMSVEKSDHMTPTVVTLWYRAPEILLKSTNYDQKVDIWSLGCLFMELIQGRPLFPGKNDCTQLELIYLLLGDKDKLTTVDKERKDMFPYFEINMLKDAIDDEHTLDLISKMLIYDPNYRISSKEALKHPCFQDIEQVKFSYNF
# Chain of L-lactate dehydrogenase (Plasmodium falciparum (isolate CDC / Honduras)) (Q27743 whole entry, looked up): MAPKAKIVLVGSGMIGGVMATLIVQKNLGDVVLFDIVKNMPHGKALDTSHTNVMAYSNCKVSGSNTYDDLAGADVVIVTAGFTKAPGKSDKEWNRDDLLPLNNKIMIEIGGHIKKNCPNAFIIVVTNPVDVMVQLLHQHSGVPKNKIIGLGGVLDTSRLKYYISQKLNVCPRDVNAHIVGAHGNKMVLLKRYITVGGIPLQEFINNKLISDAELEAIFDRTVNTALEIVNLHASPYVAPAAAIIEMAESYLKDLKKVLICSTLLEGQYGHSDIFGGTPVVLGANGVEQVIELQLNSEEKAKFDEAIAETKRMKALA
# Chain of Protein kinase 7 (PK7), Plasmodium falciparum 3D7 (PF3D7_0213400) (Q7YTF7 1-343): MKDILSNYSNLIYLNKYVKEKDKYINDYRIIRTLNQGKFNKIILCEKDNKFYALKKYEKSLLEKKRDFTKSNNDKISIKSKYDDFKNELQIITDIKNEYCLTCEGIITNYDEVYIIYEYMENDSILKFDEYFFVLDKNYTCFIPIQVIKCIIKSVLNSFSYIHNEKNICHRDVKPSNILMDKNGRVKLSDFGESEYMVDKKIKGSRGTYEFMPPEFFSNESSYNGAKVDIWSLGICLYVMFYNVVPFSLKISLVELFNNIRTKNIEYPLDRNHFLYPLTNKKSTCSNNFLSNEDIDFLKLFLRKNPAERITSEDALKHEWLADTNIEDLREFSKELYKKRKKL
Compound,growth inhibition [1],inhibition [2],inhibition [3] [%],growth inhibition [4],outcome [5],outcome [6],outcome [7],outcome [8]
Cn1c(=O)n(C)c2cc(CNCCNc3ccnc4cc(Cl)ccc34)ccc21,96% (active),17%,-1,101% (active),inactive,inactive,inactive,inactive
CCc1ccnc2c(N3CCCC3=O)cc(C(=O)N[C@@H](Cc3ccccc3)[C@H](O)CNC3CCOCC3)cc12,98% (active),2%,4,99% (active),inactive,inactive,inactive,inactive
CC(CN(C)C)C(=O)Nc1cccc(-c2ccc(-c3nc4ccc(F)cc4[nH]3)cc2)c1 (stereo not given),100% (active),11%,-1,101% (active),inactive,inactive,inactive,inactive
COCCNCc1nc(-c2ccc3c(Nc4ccc(F)c(O)c4)ccnc3c2)cs1,99% (active),-7%,6,101% (active),inactive,inactive,inactive,inactive
O=C(c1ccc(-c2ccc(-c3nc4ccccc4[nH]3)s2)cc1)N1CCCCC1CN1CCC(O)C1 (stereo not given),55% (active),18%,2,84% (active),inactive,inactive,inactive,inactive
CCC(C)NC(=O)Nc1ccc(-c2cccc(-c3nc4ccccc4[nH]3)c2)cc1 (stereo not given),37%,41%,7,94% (active),inactive,inactive,inactive,inactive
Cc1cc(N(C)CCCN(C)C)nc(Nc2ccc(Br)cc2)n1,84% (active),4%,1,100% (active),inactive,inactive,inactive,inactive
CN(C)CCOc1cc(NC(=O)Nc2ccc(-c3ccccc3)cc2Cl)ccc1I,93% (active),25%,3,102% (active),inactive,inactive,inactive,inactive
COc1ccc2c(c1)S(=O)(=O)N=C(N1CCCC1c1ccc(Cl)c(Cl)c1)N2C (stereo not given),19%,-2%,0,89% (active),inactive,inactive,inactive,inactive
Cc1nnsc1C(=O)Nc1cccc(-c2csc(-c3nc4ccccc4[nH]3)c2)c1,50% (active),51% (active),8,94% (active),inactive,inactive,inactive,inactive
CCc1cn(CCOC)c2ccc(C(=O)N[C@@H](Cc3ccccc3)[C@H](O)CNC(C)(C)CCCC(C)C)cc12,98% (active),35%,1,98% (active),inactive,inactive,inactive,inactive
Cc1ccccc1C1CCN(C2CCC(NC(=O)/C=C/c3cccc(F)c3F)CC2)CC1 (stereo not given),45%,57% (active),-3,89% (active),inactive,inactive,inactive,inactive
COc1ccc(C(=O)CCC(=O)N(Cc2ccc(-c3ccc(CNCc4cccnc4)cn3)cc2)C2CCN(Cc3ccccc3)CC2)cc1F,26%,30%,3,94% (active),inactive,inactive,inactive,inactive
COc1ccc2nccc([C@@H](O)CN3CCC(NS(=O)(=O)c4cc(Br)c(Br)s4)CC3)c2c1,36%,14%,-2,92% (active),inactive,inactive,inactive,inactive
Cc1cc(NC(=O)NCCN2CCC(NS(=O)(=O)c3ccccc3Cl)C2)c2ccccc2n1 (stereo not given),43%,1%,-5,97% (active),inactive,inactive,inactive,inactive
CN1CCN(CCCN(Cc2ccc(-c3cccc(CNCc4ccc5c(c4)OCO5)c3)cc2)C(=O)NC2CCCCC2)CC1,92% (active),31%,4,95% (active),inactive,inactive,inactive,inactive
CNc1ccc(CNCc2ccc(-c3ccc(-c4nc5c(C)cccc5[nH]4)s3)cc2)cc1,94% (active),29%,-5,101% (active),inactive,inactive,inactive,inactive
CC(C)COc1ccc(Cl)cc1Cc1nc(-c2nc3ccc(CN(C)C)cc3[nH]2)co1,87% (active),14%,5,97% (active),inactive,inactive,inactive,inactive
CCc1ccc(CN2CCC(CNC(=O)c3cc(-c4cccc(C(F)(F)F)c4)cs3)C2)cc1 (stereo not given),48%,45%,2,97% (active),inactive,inactive,inactive,inactive
N/C(=N\c1ncccn1)Nc1cccc(Cc2ccccc2)n1,34%,51% (active),-2,90% (active),inactive,inactive,inactive,inactive

Compound,growth inhibition [1],inhibition [2],inhibition [3] [%],growth inhibition [4],outcome [5],outcome [6],outcome [7],outcome [8]
CC(C)(C)CC(C)(C)c1ccc(O)c(C(=O)Nc2cccc([N+](=O)[O-])c2)c1,97% (active),49%,-8,95% (active),inactive,inactive,inactive,inactive
OCCN1CCN(Cc2ccc(-c3ccc(-c4nc5ccc(F)cc5[nH]4)cc3)cc2)CC1,99% (active),33%,-5,101% (active),inactive,inactive,inactive,inactive
CCC(C)(C)c1ccc(OCCCC(=O)Nc2ccc(Cl)c([N+](=O)[O-])c2)c(C(C)(C)CC)c1,88% (active),-1%,-8,92% (active),inactive,inactive,inactive,inactive
CN(C)CCCNc1ccnc2cc(Cl)ccc12,100% (active),10%,4,100% (active),inactive,inactive,inactive,inactive
CN(C)Cc1cccc(-c2ccc(Nc3nccc(NCC(O)c4ccccc4)n3)cc2)c1 (stereo not given),77% (active),75% (active),1,100% (active),inactive,inactive,inactive,inactive
COC(=O)c1c(C#N)c(OC)cc(O)c1CSC[C@@H](CN1CCCCC1)Nc1nc(-c2ccc([N+](=O)[O-])cc2)cs1,77% (active),8%,-3,101% (active),inactive,inactive,inactive,inactive
COc1ccc(CON2C(N)=NC(N)=NC2(C)C)cc1OC,97% (active),68% (active),1,96% (active),inactive,inactive,inactive,inactive
CCn1ncc2c(N3CCCC3=O)cc(C(=O)N[C@@H](Cc3ccccc3)[C@H](O)CNC(C)(C)c3cccc(C(F)(F)F)c3)cc21,99% (active),10%,3,98% (active),inactive,inactive,inactive,inactive
COc1ccc(-c2cccc(NC(=O)c3ccc(F)cc3)c2)cc1CN1CCCN(C)CC1,35%,26%,2,101% (active),inactive,inactive,inactive,inactive
CCCOc1ccc(CCCON2C(N)=NC(N)=NC2(C)C)cc1,94% (active),65% (active),0,95% (active),inactive,inactive,inactive,inactive
CCOc1cccc2nc(NCCCNCc3ccc(Cl)c(Cl)c3)cc(NCCCNCc3ccc(Cl)c(Cl)c3)c12,58% (active),96% (active),-5,98% (active),inactive,inactive,inactive,inactive
COc1ccc(NC(=O)NC2CCN(CCCCCNC(=O)/C=C/c3ccc(Cl)c(Cl)c3)C2)c(OC)c1 (stereo not given),9%,24%,-3,96% (active),inactive,inactive,inactive,inactive
O=C(/C=C/c1ccc(Cl)c(Cl)c1)NCCCCCN1CCCN(C(=S)Nc2ccc(Cl)cc2)CC1,10%,7%,-3,86% (active),inactive,inactive,inactive,inactive
COc1cc(N(Cc2ccccc2C)S(=O)(=O)Cc2ccccc2[N+](=O)[O-])c(OC)cc1Cl,44%,16%,-2,94% (active),inactive,inactive,inactive,inactive
CCCCOC(=O)NCCCC[C@H](NC(=O)OC(C)(C)C)C(=O)N[C@H](C(=O)OC(c1ccccc1)c1ccccc1)[C@H]1O[C@@H](n2ccc(=O)[nH]c2=O)[C@@H]2OC(C)(C)O[C@@H]21,65% (active),7%,4,87% (active),inactive,inactive,inactive,inactive
COc1ccc(C=NNc2nc(-c3ccccc3)cc(=O)[nH]2)cc1OC,93% (active),22%,4,92% (active),inactive,inactive,inactive,inactive
COc1ccc2nccc(N3CCC(CCNCc4ccc5c(n4)NC(=O)CO5)CC3)c2c1,50% (active),22%,-1,101% (active),inactive,inactive,inactive,inactive
CCOCc1cnc(C)nc1CNC(=O)c1c(C)[nH]c2ccc(C)cc12,65% (active),8%,3,84% (active),inactive,inactive,inactive,inactive
c1cncc(CCNCc2cccc(-c3csc(-c4nc5ccccc5[nH]4)c3)c2)c1,98% (active),26%,-1,100% (active),inactive,inactive,inactive,inactive
FC(F)(F)c1cccnc1N1CCC(Nc2nc3ccc(Cl)cc3[nH]2)CC1,39%,32%,-2,93% (active),inactive,inactive,inactive,inactive
